Measurements from the supplement of paper PMC11732987, “Enantioselective OTUD7B fragment discovery through chemoproteomics screening and high-throughput optimisation” (Communications Chemistry, 2025).

Assays:
Test in all cases: log2 ratio of Biotin-Ahx-Ub-VS probe labelling (fragment/DMSO); higher = less target engagement (more negative = stronger competition), active = hit call of the paper (q ≤ 0.05, log2 ratio ≤ -1)
Conditions in all cases: compound concentration: 200 uM; treatment time: 3 h
USP34 = USP34 (UniProt Q70CQ2)
Sequence of USP34 (Q70CQ2 whole entry, the tested form may be a part): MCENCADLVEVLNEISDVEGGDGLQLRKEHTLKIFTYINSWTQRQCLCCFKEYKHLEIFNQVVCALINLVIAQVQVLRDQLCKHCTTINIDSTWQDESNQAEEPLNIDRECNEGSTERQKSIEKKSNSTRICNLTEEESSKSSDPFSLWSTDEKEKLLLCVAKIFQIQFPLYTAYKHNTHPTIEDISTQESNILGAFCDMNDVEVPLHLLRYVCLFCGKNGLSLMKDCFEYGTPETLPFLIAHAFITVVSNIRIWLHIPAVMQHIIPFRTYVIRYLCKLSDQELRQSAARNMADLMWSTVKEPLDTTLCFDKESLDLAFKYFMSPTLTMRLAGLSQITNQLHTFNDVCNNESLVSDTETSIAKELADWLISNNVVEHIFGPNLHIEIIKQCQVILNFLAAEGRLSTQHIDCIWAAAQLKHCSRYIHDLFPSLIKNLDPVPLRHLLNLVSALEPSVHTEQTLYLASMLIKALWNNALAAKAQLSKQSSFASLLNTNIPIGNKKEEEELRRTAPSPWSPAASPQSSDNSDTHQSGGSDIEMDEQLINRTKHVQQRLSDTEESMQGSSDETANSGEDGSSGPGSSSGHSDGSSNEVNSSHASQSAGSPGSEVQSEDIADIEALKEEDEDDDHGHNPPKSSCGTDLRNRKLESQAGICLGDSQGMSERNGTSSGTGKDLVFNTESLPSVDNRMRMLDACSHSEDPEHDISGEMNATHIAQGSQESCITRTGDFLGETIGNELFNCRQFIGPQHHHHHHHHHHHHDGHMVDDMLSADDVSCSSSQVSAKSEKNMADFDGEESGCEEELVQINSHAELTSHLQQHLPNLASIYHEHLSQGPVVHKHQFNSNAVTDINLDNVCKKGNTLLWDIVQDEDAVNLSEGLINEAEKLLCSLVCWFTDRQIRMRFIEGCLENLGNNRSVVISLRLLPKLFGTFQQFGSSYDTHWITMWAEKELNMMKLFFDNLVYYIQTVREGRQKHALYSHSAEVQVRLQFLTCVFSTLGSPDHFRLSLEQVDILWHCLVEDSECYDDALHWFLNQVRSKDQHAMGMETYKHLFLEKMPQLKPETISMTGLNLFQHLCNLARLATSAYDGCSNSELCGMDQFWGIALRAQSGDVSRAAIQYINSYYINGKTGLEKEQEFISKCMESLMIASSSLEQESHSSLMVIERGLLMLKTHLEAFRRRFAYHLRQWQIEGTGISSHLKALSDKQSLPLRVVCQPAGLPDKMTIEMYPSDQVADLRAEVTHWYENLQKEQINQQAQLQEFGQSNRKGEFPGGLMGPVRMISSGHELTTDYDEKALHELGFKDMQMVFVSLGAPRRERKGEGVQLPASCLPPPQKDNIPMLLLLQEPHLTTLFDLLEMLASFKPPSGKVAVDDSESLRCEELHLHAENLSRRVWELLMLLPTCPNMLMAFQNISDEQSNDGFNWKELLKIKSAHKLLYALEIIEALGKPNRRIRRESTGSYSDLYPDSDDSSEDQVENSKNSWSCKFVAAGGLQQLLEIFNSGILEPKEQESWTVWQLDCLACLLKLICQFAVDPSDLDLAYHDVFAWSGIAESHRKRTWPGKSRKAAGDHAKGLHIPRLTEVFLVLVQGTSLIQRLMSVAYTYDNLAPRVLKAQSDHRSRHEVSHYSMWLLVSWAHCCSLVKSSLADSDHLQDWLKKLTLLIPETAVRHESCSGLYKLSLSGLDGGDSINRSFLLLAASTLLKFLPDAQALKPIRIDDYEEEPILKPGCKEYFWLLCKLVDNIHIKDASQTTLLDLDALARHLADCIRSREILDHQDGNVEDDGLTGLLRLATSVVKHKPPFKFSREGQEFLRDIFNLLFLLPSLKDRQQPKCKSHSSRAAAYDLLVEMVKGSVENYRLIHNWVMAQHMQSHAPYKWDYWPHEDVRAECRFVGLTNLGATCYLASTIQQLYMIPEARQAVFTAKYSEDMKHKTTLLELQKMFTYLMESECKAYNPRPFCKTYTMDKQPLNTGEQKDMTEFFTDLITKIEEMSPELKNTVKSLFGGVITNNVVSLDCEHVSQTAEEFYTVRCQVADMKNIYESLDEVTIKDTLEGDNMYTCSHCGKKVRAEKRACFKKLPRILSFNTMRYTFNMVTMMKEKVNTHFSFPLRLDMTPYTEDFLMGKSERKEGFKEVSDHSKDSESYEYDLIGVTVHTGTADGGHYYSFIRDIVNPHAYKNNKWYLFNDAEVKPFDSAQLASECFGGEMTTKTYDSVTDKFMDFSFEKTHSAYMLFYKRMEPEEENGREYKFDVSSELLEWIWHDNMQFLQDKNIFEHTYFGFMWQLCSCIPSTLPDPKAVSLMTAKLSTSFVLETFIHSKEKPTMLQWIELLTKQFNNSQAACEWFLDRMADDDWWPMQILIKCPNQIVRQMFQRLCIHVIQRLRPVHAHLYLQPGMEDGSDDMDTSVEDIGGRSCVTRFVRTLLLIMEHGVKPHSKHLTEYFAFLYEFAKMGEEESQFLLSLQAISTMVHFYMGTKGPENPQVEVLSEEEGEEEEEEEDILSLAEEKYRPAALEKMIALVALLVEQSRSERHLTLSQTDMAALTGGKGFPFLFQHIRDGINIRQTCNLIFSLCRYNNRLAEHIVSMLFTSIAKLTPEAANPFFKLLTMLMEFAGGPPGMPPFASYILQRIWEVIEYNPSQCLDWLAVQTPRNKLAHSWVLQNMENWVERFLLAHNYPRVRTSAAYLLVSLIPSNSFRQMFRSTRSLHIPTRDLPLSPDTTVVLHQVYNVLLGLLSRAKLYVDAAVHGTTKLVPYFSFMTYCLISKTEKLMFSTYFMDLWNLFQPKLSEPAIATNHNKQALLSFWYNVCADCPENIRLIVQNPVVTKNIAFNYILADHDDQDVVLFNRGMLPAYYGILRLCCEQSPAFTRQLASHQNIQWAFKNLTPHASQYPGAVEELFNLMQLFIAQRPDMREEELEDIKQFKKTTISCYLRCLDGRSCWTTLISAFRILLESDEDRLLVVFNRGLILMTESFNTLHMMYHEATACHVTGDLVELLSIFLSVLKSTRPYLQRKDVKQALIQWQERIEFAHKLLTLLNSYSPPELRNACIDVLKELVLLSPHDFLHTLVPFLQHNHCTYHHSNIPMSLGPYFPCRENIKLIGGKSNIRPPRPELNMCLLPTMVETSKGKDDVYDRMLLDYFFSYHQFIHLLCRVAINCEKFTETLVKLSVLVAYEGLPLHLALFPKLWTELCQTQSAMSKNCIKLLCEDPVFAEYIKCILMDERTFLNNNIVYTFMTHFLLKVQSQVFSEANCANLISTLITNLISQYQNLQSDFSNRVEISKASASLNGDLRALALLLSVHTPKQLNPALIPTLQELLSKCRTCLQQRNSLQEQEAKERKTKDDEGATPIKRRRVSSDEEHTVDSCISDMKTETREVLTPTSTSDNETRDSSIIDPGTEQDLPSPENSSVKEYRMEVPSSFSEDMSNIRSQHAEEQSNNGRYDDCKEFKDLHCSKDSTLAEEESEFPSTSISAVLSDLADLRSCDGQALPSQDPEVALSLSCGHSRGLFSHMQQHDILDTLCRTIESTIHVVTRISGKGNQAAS
Method in brief: (§1)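 Labelling with Biotin-Ahx-Ub-VS (0.5 µM final, 1 h) followed a 3 h triplicate treatment of HEK293T lysate (495 µg per sample, Tris/CHAPS/IGEPAL buffer with protease inhibitors) with fragment at 200 µM or vehicle. Labelled DUBs were NeutrAvidin-enriched, digested with LysC and trypsin, and run by diaPASEF LC-MS/MS. The values, average log2 fragment/vehicle ratios by unpaired t-test, come from global-median-normalised Spectronaut label-free quantities. Proteins with ≥2 unique peptides were used.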

USP36 = molecular target: T1, USP36 (UniProt Q9P275)
T1 sequence (whole entry): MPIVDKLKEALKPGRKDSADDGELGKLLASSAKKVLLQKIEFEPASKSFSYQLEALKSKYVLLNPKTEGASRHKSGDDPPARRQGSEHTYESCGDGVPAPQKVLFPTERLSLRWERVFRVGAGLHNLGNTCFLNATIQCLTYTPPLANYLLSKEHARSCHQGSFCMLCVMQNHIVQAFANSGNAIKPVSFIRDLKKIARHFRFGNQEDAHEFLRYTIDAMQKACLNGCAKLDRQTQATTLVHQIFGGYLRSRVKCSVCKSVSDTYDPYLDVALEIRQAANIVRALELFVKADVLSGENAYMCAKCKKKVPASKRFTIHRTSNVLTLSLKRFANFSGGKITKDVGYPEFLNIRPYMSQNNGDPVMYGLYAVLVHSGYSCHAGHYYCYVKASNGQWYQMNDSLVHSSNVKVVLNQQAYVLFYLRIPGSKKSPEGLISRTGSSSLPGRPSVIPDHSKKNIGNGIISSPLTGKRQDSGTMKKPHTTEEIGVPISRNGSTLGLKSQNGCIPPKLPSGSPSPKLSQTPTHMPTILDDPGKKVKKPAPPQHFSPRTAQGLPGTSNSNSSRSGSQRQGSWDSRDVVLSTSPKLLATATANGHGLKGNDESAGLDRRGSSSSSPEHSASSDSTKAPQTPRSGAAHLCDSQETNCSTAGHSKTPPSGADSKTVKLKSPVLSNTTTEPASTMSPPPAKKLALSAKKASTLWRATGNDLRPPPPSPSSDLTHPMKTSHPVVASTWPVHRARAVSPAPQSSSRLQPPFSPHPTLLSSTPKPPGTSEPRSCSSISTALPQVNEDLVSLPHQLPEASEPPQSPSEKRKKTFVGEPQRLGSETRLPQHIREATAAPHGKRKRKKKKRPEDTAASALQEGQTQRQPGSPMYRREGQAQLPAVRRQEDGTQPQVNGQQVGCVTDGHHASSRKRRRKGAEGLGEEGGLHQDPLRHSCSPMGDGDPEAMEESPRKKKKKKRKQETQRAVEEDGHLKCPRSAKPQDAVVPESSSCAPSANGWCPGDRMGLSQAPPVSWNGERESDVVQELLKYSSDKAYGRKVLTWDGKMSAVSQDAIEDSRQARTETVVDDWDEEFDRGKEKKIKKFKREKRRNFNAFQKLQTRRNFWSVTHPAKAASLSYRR
Method in brief: as §1

USP38 = molecular target: T2, USP38 (UniProt Q8NB14)
T2 sequence (whole entry): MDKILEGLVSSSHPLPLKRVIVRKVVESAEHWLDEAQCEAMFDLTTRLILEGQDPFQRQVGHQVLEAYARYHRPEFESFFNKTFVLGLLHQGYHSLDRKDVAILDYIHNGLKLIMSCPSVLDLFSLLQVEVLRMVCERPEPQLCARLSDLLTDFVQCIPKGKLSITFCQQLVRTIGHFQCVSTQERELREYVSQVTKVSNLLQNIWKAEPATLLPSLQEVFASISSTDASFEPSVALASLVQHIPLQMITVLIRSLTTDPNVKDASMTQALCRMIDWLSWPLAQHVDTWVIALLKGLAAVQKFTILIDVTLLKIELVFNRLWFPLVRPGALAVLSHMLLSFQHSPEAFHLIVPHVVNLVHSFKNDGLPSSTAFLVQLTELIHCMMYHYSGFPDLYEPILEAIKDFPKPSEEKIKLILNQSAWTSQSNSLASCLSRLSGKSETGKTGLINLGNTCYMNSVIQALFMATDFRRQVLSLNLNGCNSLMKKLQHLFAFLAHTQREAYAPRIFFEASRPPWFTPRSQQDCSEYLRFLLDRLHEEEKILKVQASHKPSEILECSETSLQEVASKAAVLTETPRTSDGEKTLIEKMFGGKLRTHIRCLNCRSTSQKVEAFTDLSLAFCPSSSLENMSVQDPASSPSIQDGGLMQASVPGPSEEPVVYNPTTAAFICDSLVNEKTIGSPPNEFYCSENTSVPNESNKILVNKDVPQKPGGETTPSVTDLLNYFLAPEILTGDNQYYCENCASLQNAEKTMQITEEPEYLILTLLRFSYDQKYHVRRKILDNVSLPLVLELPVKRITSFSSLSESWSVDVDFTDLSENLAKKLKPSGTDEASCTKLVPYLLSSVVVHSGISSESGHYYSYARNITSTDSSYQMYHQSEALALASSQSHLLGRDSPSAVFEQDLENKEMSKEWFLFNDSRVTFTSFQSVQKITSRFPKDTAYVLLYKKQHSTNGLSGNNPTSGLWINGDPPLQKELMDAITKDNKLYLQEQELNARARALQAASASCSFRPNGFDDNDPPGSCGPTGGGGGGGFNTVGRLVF
Method in brief: as §1

USP39 = molecular target: T3, USP39 (UniProt Q53GS9)
T3 sequence (whole entry): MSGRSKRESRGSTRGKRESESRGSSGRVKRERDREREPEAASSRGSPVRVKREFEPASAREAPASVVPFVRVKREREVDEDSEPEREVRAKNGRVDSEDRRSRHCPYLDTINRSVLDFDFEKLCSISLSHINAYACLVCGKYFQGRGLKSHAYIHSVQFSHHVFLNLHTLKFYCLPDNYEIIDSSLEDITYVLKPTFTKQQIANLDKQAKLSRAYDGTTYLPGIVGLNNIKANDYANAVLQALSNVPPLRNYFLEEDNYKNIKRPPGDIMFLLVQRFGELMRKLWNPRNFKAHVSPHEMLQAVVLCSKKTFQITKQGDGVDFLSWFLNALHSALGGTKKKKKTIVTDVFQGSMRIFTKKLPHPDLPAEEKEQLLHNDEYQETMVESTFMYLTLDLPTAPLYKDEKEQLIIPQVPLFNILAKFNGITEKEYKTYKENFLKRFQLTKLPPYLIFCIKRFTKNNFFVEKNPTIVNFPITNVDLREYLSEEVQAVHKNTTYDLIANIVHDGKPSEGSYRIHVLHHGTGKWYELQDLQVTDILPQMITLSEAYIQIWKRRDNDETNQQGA
Method in brief: as §1

USP4 = molecular target: T4, USP4 (UniProt Q13107)
T4 sequence (whole entry): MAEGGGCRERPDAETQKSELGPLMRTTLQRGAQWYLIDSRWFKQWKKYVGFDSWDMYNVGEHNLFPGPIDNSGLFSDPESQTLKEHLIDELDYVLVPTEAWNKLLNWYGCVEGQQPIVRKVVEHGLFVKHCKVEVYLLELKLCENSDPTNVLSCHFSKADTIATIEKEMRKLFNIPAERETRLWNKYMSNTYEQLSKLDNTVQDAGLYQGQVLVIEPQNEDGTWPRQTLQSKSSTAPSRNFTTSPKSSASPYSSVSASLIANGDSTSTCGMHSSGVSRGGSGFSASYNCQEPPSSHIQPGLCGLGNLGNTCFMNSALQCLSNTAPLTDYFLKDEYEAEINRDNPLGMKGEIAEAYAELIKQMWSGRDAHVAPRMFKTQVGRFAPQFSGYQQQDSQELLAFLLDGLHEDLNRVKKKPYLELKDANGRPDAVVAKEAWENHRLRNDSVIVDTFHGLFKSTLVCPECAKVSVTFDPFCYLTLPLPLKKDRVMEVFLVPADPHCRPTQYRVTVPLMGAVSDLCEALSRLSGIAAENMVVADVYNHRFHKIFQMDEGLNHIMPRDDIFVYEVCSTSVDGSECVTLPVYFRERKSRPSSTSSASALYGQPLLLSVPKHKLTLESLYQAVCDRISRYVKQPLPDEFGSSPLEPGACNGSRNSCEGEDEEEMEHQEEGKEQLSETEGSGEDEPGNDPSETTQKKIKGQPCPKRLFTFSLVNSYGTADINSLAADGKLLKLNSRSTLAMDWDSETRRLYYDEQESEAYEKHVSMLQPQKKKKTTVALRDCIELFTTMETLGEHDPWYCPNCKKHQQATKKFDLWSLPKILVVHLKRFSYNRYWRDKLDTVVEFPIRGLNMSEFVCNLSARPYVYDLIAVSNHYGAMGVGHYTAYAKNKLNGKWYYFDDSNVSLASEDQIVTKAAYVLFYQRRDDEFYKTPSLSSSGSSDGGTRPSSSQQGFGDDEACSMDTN
Method in brief: as §1

Measured: log2 ratio of Biotin-Ahx-Ub-VS probe labelling

Cc1cccc(NC(=O)[C@@H]2CCCN2C(=O)CCl)n1
inactive: USP34 0.0425 | USP36 -0.0946 | USP38 -0.0719 | USP39 0.179 | USP4 -0.0817
